Measurements: the supplement of paper PMC6555819

How the values were obtained:
Assay in all cases: PBM binding z-score (relative to random genomic background probes); higher = stronger binding; sequences stand for … in GC…GCGATTGACAGCGTAGAATGAAGG
[1] = tested on: FXR:RXRa (NR concentration 270 nM, RXRa partner concentration 90 nM)
How it was run: (§1)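 Binding z-scores were set against random background probes. The data came from custom Agilent 4×180K protein-binding microarrays carrying double-stranded probes with 34-nt variable regions, incubated 1 h with ligand-free nuclear receptor dimers. Partner-specific antibodies detected binding, and scanned fluorescence was regression-normalized.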

[2] = tested on: LXRa:RXRa (NR concentration 270 nM, RXRa partner concentration 90 nM)
How it was run: as §1

[3] = tested on: LXRa homodimer (NR concentration 270 nM)
How it was run: as §1

[4] = tested on: LXRb:RXRa (NR concentration 270 nM, RXRa partner concentration 90 nM)
How it was run: as §1

[5] = tested on: LXRb homodimer (NR concentration 270 nM)
How it was run: as §1

[6] = tested on: PPARa:RXRa (NR concentration 270 nM, RXRa partner concentration 90 nM)
How it was run: as §1

[7] = tested on: PPARg:RXRa (NR concentration 180 nM, RXRa partner concentration 90 nM)
How it was run: as §1

[8] = tested on: PPARg:RXRa 270nM:90nM, anti-RXR (NR concentration 270 nM, RXRa partner concentration 90 nM)
How it was run: as §1

[9] = tested on: PPARg:RXRa 30nM:10nM, anti-RXR (NR concentration 30 nM, RXRa partner concentration 10 nM)
How it was run: as §1

[10] = tested on: PPARg:RXRa 90nM:30nM, anti-RXR (NR concentration 90 nM, RXRa partner concentration 30 nM)
How it was run: as §1

[11] = tested on: PPARg:RXRa DBDmut IVT, anti-RXR (DBD mutation: RXRa K156A/R161A, NR concentration 270 nM, RXRa partner concentration 90 nM)
How it was run: as §1

[12] = tested on: PPARg:RXRa IVT, anti-PPARg (NR concentration 270 nM, RXRa partner concentration 90 nM)
How it was run: as §1

[13] = tested on: PPARg DBDmut:RXRa IVT, anti-PPARg (DBD mutation: PPARg1 K132A/R137A, NR concentration 270 nM, RXRa partner concentration 90 nM)
How it was run: as §1

[14] = tested on: PPARg DBDmut IVT, anti-PPARg (DBD mutation: PPARg1 K132A/R137A, NR concentration 270 nM)
How it was run: as §1

[15] = tested on: PPARg homodimer (NR concentration 180 nM)
How it was run: as §1

[16] = tested on: PXR:RXRa (NR concentration 270 nM, RXRa partner concentration 90 nM)
How it was run: as §1

[17] = tested on: PXR homodimer (NR concentration 270 nM)
How it was run: as §1

[18] = tested on: RARa:RXR (NR concentration 270 nM, RXRa partner concentration 90 nM)
How it was run: as §1

[19] = tested on: RARa homodimer (NR concentration 270 nM)
How it was run: as §1

[20] = tested on: RARb:RXRa (NR concentration 270 nM, RXRa partner concentration 90 nM)
How it was run: as §1

Sequence | PBM binding z-score [1] | PBM binding z-score [2] | PBM binding z-score [3] | PBM binding z-score [4] | PBM binding z-score [5] | PBM binding z-score [6] | PBM binding z-score [7] | PBM binding z-score [8] | PBM binding z-score [9] | PBM binding z-score [10] | PBM binding z-score [11] | PBM binding z-score [12] | PBM binding z-score [13] | PBM binding z-score [14] | PBM binding z-score [15] | PBM binding z-score [16] | PBM binding z-score [17] | PBM binding z-score [18] | PBM binding z-score [19] | PBM binding z-score [20]
CGAACTAGGTCATTGAAAGGACAGTGAATAGTAA | 3.97 | 2.81 | 0.177 | 1.84 | 0.134 | 4.42 | 7.82 | 6.43 | 4.13 | 5.83 | 8.01 | 8.24 | 2.22 | 2.02 | 3.92 | 2.1 | 0.391 | 4.04 | 1.01 | 4.1
CGAACGAGGGCATCAGTTGATAGCAAATGCCGAT | 0.292 | 0.0604 | -0.396 | 0.107 | -0.651 | 1.19 | 1.1 | 0.934 | -0.0649 | 0.293 | 2.85 | 1.94 | -0.013 | -0.142 | -0.115 | 0.166 | 0.152 | 0.224 | -0.261 | 2.03
ATCTCGAGGTAAAGTTCAGTGAAAGATCGATAGA | 1.3 | 1.92 | 1.04 | 1.29 | 0.424 | 2.4 | 2.53 | 3.53 | 1.91 | 3.69 | 0.243 | 1.24 | 0.853 | 0.574 | 1.21 | 2.17 | 1.44 | 1.34 | 0.469 | 2.86
AGAACGAGGACAATGAGTTGATAGCACGGGTGGC | -0.125 | -0.562 | -0.33 | -0.706 | -0.434 | -0.365 | 1.06 | -0.0649 | -0.0875 | -0.147 | 1.03 | 0.378 | -0.192 | -0.367 | 0.00958 | 0.277 | 1.99 | -0.176 | 0.102 | 0.775
ACTAACGGGTCAACGAGGTTATAGCACGCGTATA | 6.32 | 4.49 | 0.715 | 3.82 | 0.313 | 5.19 | 4.64 | 4.34 | 1.48 | 2.98 | 1.94 | 3.19 | 1.38 | 1.31 | 2.63 | 4.96 | 2.39 | 5.01 | 0.559 | 3.91
TCTTGTGGATCAAGCAGGTTAAGAAAGCCTGAGT | 0.364 | 0.407 | -0.212 | 0.444 | -0.493 | 0.766 | -0.54 | 1.07 | 2.27 | 1.58 | 1.46 | 0.177 | -0.713 | 0.262 | -0.187 | 0.422 | 0.248 | 0.506 | -0.587 | 0.161
CCTGCTAGGTCATGGTGAGCTAATCTACAGTATG | 3.57 | 2.37 | -0.17 | 1.56 | -0.467 | 3.41 | 2.55 | 2.76 | 0.872 | 1.78 | 4.15 | 3.71 | 1.17 | 0.341 | 0.897 | 1.14 | -0.321 | 2.29 | -0.0406 | 3.77
CCTTACGGGTCACGAGGTTAGAGCACGACGAGCG | 6.98 | 4.06 | 0.353 | 3.58 | 0.0179 | 5.8 | 7.39 | 6.87 | 3.49 | 6.11 | 4.55 | 5.59 | 2.76 | 1.38 | 2.96 | 4.32 | -0.124 | 5.72 | 0.978 | 4.6
AGAATGAGGTTATAAGTAGATCAGGGAAGAAAGT | 1.94 | 1.59 | 0.0372 | 1.73 | 0.269 | 2.96 | 2.67 | 2.94 | 1.34 | 2.45 | 3.03 | 2.5 | 0.674 | 0.782 | 1.83 | 1.47 | 0.923 | 1.88 | 0.571 | 1.25
CGACAAAGTTCAACTAAGGTAACGTAAAGCACGC | 6.54 | 5.86 | 3.44 | 4.09 | 1.92 | 4.93 | 4.38 | 4.95 | 2.16 | 3.95 | 0.248 | 1.7 | 0.707 | 1.21 | 2.54 | 5.16 | 3.06 | 3.51 | 0.942 | 5.07
CGTCCAAGGTCAATGCTAGGTCAGTGTAAGCATT | 6.38 | 5.59 | 2.58 | 4.11 | 0.681 | 5 | 3.55 | 4.67 | 1.23 | 2.97 | 3.19 | 3.97 | 0.641 | -0.396 | 6.64 | 4.83 | 2.1 | 5.95 | 1.32 | 5.13
GCTGCTAGGTCAACTGATCGTCAGCTAAAGCTCG | 4.12 | 2.74 | -0.171 | 1.86 | -0.26 | 3.62 | 2.54 | 3.43 | 0.361 | 2.23 | 4.99 | 4.1 | 0.249 | -0.779 | 0.899 | 1.23 | -0.904 | 2.14 | -0.582 | 4.19
CGAACTAGGTCAGAACAGGAAAGTGAAGGATGAT | 0.901 | 0.447 | -0.258 | 0.38 | -0.116 | 3.21 | 5.08 | 4.29 | 1.92 | 3.33 | 7.16 | 6.78 | 2.1 | 0.812 | 0.835 | 0.0929 | -0.161 | 0.482 | -0.00201 | 2.72
ACAGACAGGTGAGTGGAGGTAACTCAGCTGGACG | 0.578 | 0.206 | -0.47 | -0.13 | -0.275 | 0.431 | 0.557 | -0.0456 | -0.0591 | 0.000165 | 0.56 | 1.09 | -0.327 | -0.467 | 0.425 | 0.121 | -0.151 | 0.729 | -0.053 | 0.617
CCATACAGGTGAAAGGTAACTCAGTCTGGTACGC | 0.917 | 0.86 | 0.0219 | 1.34 | 0.147 | 4.47 | 7.97 | 7.64 | 6.75 | 8.48 | 4.44 | 4.52 | 0.453 | 0.514 | 1.27 | 1.12 | 0.206 | 1.99 | 0.894 | 1.44
